Laboratory results reported in PubChem BioAssay (EPA / NIEHS).
Values joined by “and” are separate entries in the source; they are usually repeats but may differ in a detail not shown here. Identical values can stand only once. A structure can be active in one record and inactive in another. Active and inactive are the calls of the source. The calls were made as follows: active = hit-call score of the fitted dose curve at least 0.9, where 1 is the maximum; inactive = score below 0.9.

read-out: Interleukin-8 (IL8), CXCL8 (gene 3576); experiment: BSK_BE3C_IL8: BioMAP Diversity Plus: BE3C Assay for Interleukin-8 (IL8) Biomarker Activity (AID 2284280); conditions: primary human bronchial epithelial cells
Method: BSK_BE3C is a cell-based, multiplexed-readout assay that uses bronchial epithelial cell, a human lung primary cell, with measurements taken at 24 hours after chemical dosing in a 96-well plate.BSK_BE3C_IL8 is an assay component measured in the BSK_BE3C assay. It measures IL-8 antibody related to regulation of gene expression using ELISA technology.Data from the assay component BSK_BE3C_IL8 was analyzed at the endpoint, BSK_BE3C_IL8, in the positive analysis fitting direction relative to DMSO as the negative control and baseline of activity. Using a type of binding reporter, gain or loss-of-signal activity can be used to understand protein changes. To generalize the intended target to other relatable targets, this assay endpoint is annotated to the 'cytokine' intended target family, where the subfamily is 'interleukins'.
The levels of cell surface (or secreted, indicated by the prefix "s") biomarker endpoints were measured by ELISA. Overt cytotoxicity to cells in confluent adherent cultures (all systems other than the BT system) was assessed by measuring total protein levels using sulforhodamine B (SRB) staining in parallel cultures at the time of biomarker measurements, indicated as SRB endpoints. For proliferation assays for adherent cell types, individual cell types are cultured at sub-confluence and relative cell numbers quantified by SRB staining at time points optimized for each system (48 h: 3C and CASM3C systems; 72 h: BT and HDF3CGF systems; 96 h: SAg system). SRB was performed by staining cells with 0.1% SRB after fixation with 10% TCA and reading wells at 560 nm.Viability and proliferation of PBMC (T cells) was quantified by Alamar Blue reduction for the SAg and BT systems. For PBMC viability (referred to as PBMC Cytotoxicity within the assay endpoint names), cells were plated (75,000/well in a 96-well plate) and then chemical samples added for 1 h before addition of activators, SEB and TSST-1 (20 ng/mL final concentration each). Cells were incubated for 90 h. Then, Alamar Blue (20 uL/well) (Invitrogen, Cat DAL1100) was added for 6 h, and the plates were read with a fluorescence microplate reader at 546/580 nm (excitation/emission). For PBMC proliferation, cells were plated and activated as above but incubated for only 16 h prior to addition of Alamar Blue. Plates were read after 6 h.

outcome, inactive:
Oc1ccc(Cc2ccccc2O)cc1, CN(Cc1cnc2nc(N)nc(N)c2n1)c1ccc(C(=O)N[C@@H](CCC(=O)O)C(=O)O)cc1, CN(CCO)S(=O)(=O)C(F)(F)C(F)(F)C(F)(F)C(F)(F)C(F)(F)C(F)(F)C(F)(F)C(F)(F)F, CCCCCCCCCCCC, OCC(F)(F)C(F)(F)C(F)(F)C(F)(F)C(F)(F)C(F)(F)C(F)(F)C(F)(F)C(F)(F)C(F)(F)C(F)(F)F, O=P(O)(O)CCC(F)(F)C(F)(F)C(F)(F)C(F)(F)C(F)(F)C(F)(F)C(F)(F)C(F)(F)F, O=C1NS(=O)(=O)c2ccccc21, O=S(=O)(O)C(F)(F)C(F)(F)C(F)(F)C(F)(F)C(F)(F)C(F)(F)C(F)(F)C(F)(F)C(F)(F)C(F)(F)F, O=C(O)CCC(F)(F)C(F)(F)C(F)(F)C(F)(F)C(F)(F)F, O=P(O)(O)CCC(F)(F)C(F)(F)C(F)(F)C(F)(F)C(F)(F)C(F)(F)F, O=C(O)CCC(F)(F)C(F)(F)C(F)(F)C(F)(F)C(F)(F)C(F)(F)F, C=CC(=O)OCCC(F)(F)C(F)(F)C(F)(F)C(F)(F)C(F)(F)C(F)(F)C(F)(F)C(F)(F)F

AC50, active:
CCCCCCCCCCCC 9.52 µM, OCC(F)(F)C(F)(F)C(F)(F)C(F)(F)C(F)(F)C(F)(F)C(F)(F)C(F)(F)C(F)(F)C(F)(F)C(F)(F)F 0.224 µM, O=C(O)C(F)(F)OC(F)(F)C(F)(F)OC(F)(F)C(F)(F)OC(F)(F)C(F)(F)C(F)(F)C(F)(F)F 6.28 µM and 6.03 µM, Oc1c(Cl)cc(Cl)cc1Sc1cc(Cl)cc(Cl)c1O 11.7 µM and 11.1 µM, O=C(CC(=O)C(F)(F)C(F)(F)C(F)(F)F)c1cccs1 48.2 µM and 55.2 µM
